In PubChem BioAssay (Tox21):
Results filed as inconclusive are left out. Active and inactive are the calls of the source. Unless noted, calls come from the whole dose curve; as a rule, active = well fitted curve in the direction sought with a large enough effect in the repeat runs; inconclusive = weak or mixed curves; inactive = no such curve, though single readings can be large; an effect the other way counts as inactive or inconclusive.

Tests used:
[1] = qHTS assay for small molecule agonists of the p53 signaling pathway (AID 651631; calls by dose curve; note: nearly all actives have a fitted effect of over 15% in size)
Outline: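 Read-out is beta-lactamase FRET fluorescence measured 2 h after substrate addition at room temperature, in HCT-116 cells with a p53 response element-driven reporter exposed to compounds for 16 h at 37 °C.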

[2] = qHTS assay for small molecules that induce genotoxicity in human embryonic kidney cells expressing luciferase-tagged ATAD5 (AID 651632); note: nearly all actives have a fitted effect of over 15% in size
Outline: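 Genotoxicity read-out via ATAD5-luciferase: HEK293T cells, 16 hr compound incubation at 37C, Amplite detection.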

[3] = qHTS assay for small molecule agonists of the p53 signaling pathway - cell viability (AID 651633; calls by dose curve;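 note: p53RE-bla HCT reporter cells with a stable beta-lactamase p53 reporter; nearly all actives have a fitted effect of over 30% in size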)
Outline: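 p53RE-bla cells were treated with compound for 16 hours at 37 C. Cytotoxicity was then measured as CellTiter-Glo luminescence after 30 min at room temperature.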

[4] = qHTS assay for small molecules that induce genotoxicity in human embryonic kidney cells expressing luciferase-tagged ATAD5 - cell viability (AID 651634; calls by dose curve; note: nearly all actives have a fitted effect of over 25% in size)
Outline: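 Live-cell protease activity (CellTiter-Fluor, fluorescence) indicates viability. HEK293T cells with luciferase-tagged ATAD5; 15.5 hr compound treatment at 37C.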

[5] = qHTS assay for small molecule disruptors of the mitochondrial membrane potential - cell viability (AID 720634; calls by dose curve;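 note: human HepG2 liver cancer cells; nearly all actives have a fitted effect of over 20% in size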)
Outline: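 Human hepatoma HepG2 cells were treated for 1 hr with test chemicals, then given m-MPI dye and CellTiter-Glo. Cell viability reflects luminescence proportional to cellular ATP.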

[6] = qHTS assay for small molecule disruptors of the mitochondrial membrane potential (AID 720635)
Outline: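 HepG2 cells exposed to compound 1 hr at 37C, then Mito-MPS dye 30 min. Ratio read of aggregate (540/590 nm) versus monomer (490/535 nm) fluorescence.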

[7] = qHTS assay to test for compound auto fluorescence at 590 nm (red) in HepG2 cells (AID 720674)
Outline: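 HepG2 cells, 2,000 per well in MEM with 10% FBS, attached overnight at 37 C, then got 23 nL compound or DMSO. After 1 hr at 37 C, 5% CO2, red fluorescence was read at 540/590 nm against Rose Bengal sodium as reference.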

[8] = qHTS assay to test for compound auto fluorescence at 535 nm (green) in HepG2 cells (AID 720675)
[9] = qHTS assay to test for compound auto fluorescence at 460 nm (blue) in HEK293 cells (AID 720678)
Outline: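 Cells were seeded and left to adhere for 4-5 hr at 37C. Compounds were then pin-transferred. After an overnight incubation at 37C under 5% CO2, intrinsic fluorescence at 405/460 nm was measured and referenced to triamterene.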

[10] = qHTS assay to test for compound auto fluorescence at 590 nm (red) in HEK293 cells (AID 720679)
Outline: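 Each well held 2,000 HEK293 cells in medium containing 10% dialyzed FBS. Following 4-5 hr attachment at 37C, 23 nL test compound or DMSO was added; plates sat overnight, and red fluorescence (540/590nm) was recorded.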

[11] = qHTS assay to test for compound auto fluorescence at 535 nm (green) in HEK293 cells (AID 720680)
[12] = qHTS assay to test for compound auto fluorescence at 460 nm (blue) in HEK293 cell free culture (AID 720681)
Outline: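 Compounds were added to cell-free DMEM with 10% FBS and fluorescence read directly. The blue channel used 405 nm excitation and 460 nm emission, with triamterene as the reference fluorophore.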

[13] = qHTS assay to test for compound auto fluorescence at 535 nm (green) in HEK293 cell free culture (AID 720682)
Outline: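 Fluorescein serves as the green reference fluorophore; each compound's intrinsic emission at 535 nm (excitation 485 nm) is reported as an equivalent amount of that dye, measured in serum-containing DMEM without cells.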

[14] = qHTS assay to test for compound auto fluorescence at 590 nm (red) in HEK293 cell free culture (AID 720683)
Outline: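 Cell-free wells of DMEM with 10% FBS received compound, and intrinsic fluorescence was read at excitation/emission 540/590 nm. Values expressed as equivalence to Rose Bengal sodium.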

[15] = qHTS assay to test for compound auto fluorescence at 590 nm (red) in HepG2 cell free culture (AID 720684)
Outline: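 Compound was pinned into wells holding MEM with 10% FBS and no cells, and red fluorescence was read at Ex/Em 540/590 nm. Signal is expressed as auto fluorescence equivalency relative to Rose Bengal sodium.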

[16] = qHTS assay to test for compound auto fluorescence at 460 nm (blue) in HepG2 cell free culture (AID 720685)
Outline: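 Compound (23 nL) or DMSO pinned into cell-free MEM with 10% FBS; blue fluorescence read at 405/460 nm excitation/emission, expressed as auto-fluorescence equivalency to triamterene.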

[17] = qHTS assay to test for compound auto fluorescence at 535 nm (green) in HepG2 cell free culture (AID 720686)
[18] = qHTS assay to test for compound auto fluorescence at 460 nm (blue) in HepG2 cells (AID 720687)
Outline: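 HepG2 cells in MEM with 10% FBS, attached overnight at 37 C, were exposed to compound or DMSO for 1 hr at 37 C, 5% CO2. Blue fluorescence was read at 405/460 nm, with triamterene as reference fluorophore.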

[19] = molecular target: Glucocorticoid receptor (Homo sapiens) (UniProt P04150); test: qHTS assay to identify small molecule agonists of the glucocorticoid receptor (GR) signaling pathway (AID 720691; active = well fitted activation curve with a large enough effect in the signal ratio in the repeat runs, not every such curve was filed as active; the % refers to the signal ratio); details: GR-bla HeLa, beta-lactamase reporter ratio, 18 h; activation: at 62.4 µM (top of the series)
Sequence of Glucocorticoid receptor (Homo sapiens) (P04150 whole entry, looked up): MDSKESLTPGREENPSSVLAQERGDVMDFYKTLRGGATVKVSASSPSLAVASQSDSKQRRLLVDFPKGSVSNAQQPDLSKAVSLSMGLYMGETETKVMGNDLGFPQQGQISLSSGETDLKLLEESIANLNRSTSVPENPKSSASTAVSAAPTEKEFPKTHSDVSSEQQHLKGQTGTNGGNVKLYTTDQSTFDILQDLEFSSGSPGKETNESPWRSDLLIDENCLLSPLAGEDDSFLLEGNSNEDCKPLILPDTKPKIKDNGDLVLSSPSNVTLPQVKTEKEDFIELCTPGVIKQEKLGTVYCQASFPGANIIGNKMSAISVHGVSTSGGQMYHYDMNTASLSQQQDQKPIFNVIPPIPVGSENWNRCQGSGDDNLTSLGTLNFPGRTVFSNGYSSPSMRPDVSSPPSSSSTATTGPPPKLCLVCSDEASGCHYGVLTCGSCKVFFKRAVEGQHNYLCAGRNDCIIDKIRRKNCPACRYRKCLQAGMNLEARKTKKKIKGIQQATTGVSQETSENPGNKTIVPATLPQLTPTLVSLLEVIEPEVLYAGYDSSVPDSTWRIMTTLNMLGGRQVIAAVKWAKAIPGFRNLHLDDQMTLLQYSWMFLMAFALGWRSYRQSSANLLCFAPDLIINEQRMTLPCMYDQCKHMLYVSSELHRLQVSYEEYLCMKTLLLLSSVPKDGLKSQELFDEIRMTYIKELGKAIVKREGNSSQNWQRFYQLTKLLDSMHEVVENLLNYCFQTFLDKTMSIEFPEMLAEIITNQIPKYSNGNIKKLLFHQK
Outline: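 Beta-lactamase reporter activity, read as fluorescence intensity, was measured in GR-bla HeLa cells exposed to compounds for 18 h at 37 C and then loaded with LiveBLAzer B/G FRET substrate for 2 h at room temperature.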

[20] = molecular target: Glucocorticoid receptor (Homo sapiens) (UniProt P04150); test: qHTS assay to identify small molecule antagonists of the glucocorticoid receptor (GR) signaling pathway (AID 720692; active = well fitted inhibition curve with a large enough effect in the signal ratio in the repeat runs, not every such curve was filed as active; the % refers to the signal ratio)
Outline: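 Fluorescence from cleaved LiveBLAzer B/G FRET substrate reports GRE-driven beta-lactamase in HeLa cells; compounds are tested against 5 nM dexamethasone (final) over 18 h at 37 C, substrate incubation 2 h at room temperature.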

Measured: Potency

CC[N+](CC)(CC)CCC(O)(c1ccccc1)C1CCCCC1 (centres undefined)
inactive: [1] | [2] | [3] | [4] | [5] | [6] | [7] | [8] | [9] | [10] | [11] | [12] | [13] | [14] | [15] | [16] | [17] | [18] | [19] | [20]

CC1=C(/C=C/C(C)=C/C=C/C(C)=C/C=C/C=C(C)/C=C/C=C(C)/C=C/C2=C(C)CCCC2(C)C)C(C)(C)CCC1
inactive: [1] | [2] | [3] | [4] | [5] | [6] | [7] | [8] | [9] | [10] | [11] | [12] | [13] | [14] | [15] | [16] | [17] | [18] | [19] | [20]

CC(C)C[C@H](NC(=O)[C@@H](COC(C)(C)C)NC(=O)[C@H](Cc1ccc(O)cc1)NC(=O)[C@H](CO)NC(=O)[C@H](Cc1c[nH]c2ccccc12)NC(=O)[C@H](Cc1cnc[nH]1)NC(=O)[C@@H]1CCC(=O)N1)C(=O)N[C@@H](CCCN=C(N)N)C(=O)N1CCC[C@H]1C(=O)NNC(N)=O
inactive: [1] | [2] | [3] | [4] | [5] | [6] | [7] | [8] | [9] | [10] | [11] | [12] | [13] | [14] | [15] | [16] | [17] | [18] | [19] | [20]

N=C(N)n1cccn1
inactive: [1] | [2] | [3] | [4] | [5] | [6] | [7] | [8] | [9] | [10] | [11] | [12] | [13] | [14] | [15] | [16] | [17] | [18] | [19] | [20]

O=P(O)(O)OP(=O)(O)OP(=O)(O)O
inactive: [1] | [2] | [3] | [4] | [5] | [6] | [7] | [8] | [9] | [10] | [11] | [12] | [13] | [14] | [15] | [16] | [17] | [18] | [19] | [20]

O=C1CC[C@@H](C(=O)N[C@H]2C[C@@H]2c2ccccc2)N1
inactive: [1] | [2] | [3] | [4] | [5] | [6] | [7] | [8] | [9] | [10] | [11] | [12] | [13] | [14] | [15] | [16] | [17] | [18] | [19]
